Activity calls are given as the source filed them.
Experiments:
[1] = target: Albumin (Bos taurus) (UniProt P02769); assay: bovine serum albumin binders on microarray, profiling panel, artefact control for SMM control protein annotation, biochemical, small-molecule microarray, Alexa647 label, 635/667 nm fluorescence (AID 1118); conditions: BSA-A647 binding, fluorescence 635 nm, higher = more signal;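 also: score merges 667 nm emission intensity and signal-to-noise per printed compound spot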
[2] = small-molecule microarray binders of probe aXIP, primary screen, biochemical, NeuroSMM set, 635/667 nm fluorescence (AID 1119); conditions: higher = more signal, called active from +8 up or from −8 down;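 also: probe is the protein aXip251-270 applied at 1 µg/mL to compound-printed slides; binding of probe to printed compounds measured as 667 nm fluorescence plus signal to noise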
[3] = small-molecule binders of probe aNOTCH3, primary screen, biochemical, small-molecule microarray, 635/667 nm fluorescence (AID 1120); conditions: higher = more signal;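 also: probe is a biotin-tagged antibody raised against NOTCH3 rather than NOTCH3 protein; score merges spot fluorescence near 667 nm with spot signal to noise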
[4] = small-molecule binders of probe aNOTCH2, primary screen, biochemical, small-molecule microarray, 635/667 nm fluorescence (AID 1121); conditions: higher = more signal;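 also: score merges feature fluorescence read at 667 nm with its signal to noise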
[5] = target: Carbonic anhydrase 2 (Homo sapiens) (UniProt P00918); assay: CAII small-molecule binders, profiling panel, biochemical, small-molecule microarray, Alexa647-labelled CAII (AID 1122); conditions: CAII-A647 binding fluorescence, higher = more signal
[6] = COS7 lysate on small-molecule microarray, probe aHis, 635 nm (AID 1123); conditions: COS7 cell lysate, fluorescence, higher = more signal;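 also: z-score combines 667nm fluorescence intensity with signal-to-noise per printed compound spot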
[7] = compound binding in COS7 lysate, probe aLAP1, primary screen, cell lysate, small-molecule microarray (AID 1124); conditions: probe aLAP1, fluorescence, higher = more signal;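 also: lysate comes from COS7 cells expressing LAP1 and is applied at 0.3 µg/mL; score merges spot fluorescence near 667 nm with signal-to-noise over triplicate slides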
[8] = test system: Sam68 (KHDRBS1); assay: Sam68 small-molecule binders, primary screen, biochemical, small-molecule microarray, 635 nm fluorescence (AID 1125); conditions: small-molecule microarray binding, higher = more signal;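 also: score merges 667 nm channel intensity with signal to noise over triplicate slides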
[9] = test system: Chordin-like protein 2 (CHRDL2); assay: CHRDL2 small-molecule binders, primary screen, biochemical, small-molecule microarray, 635 nm fluorescence (AID 1126); conditions: small-molecule microarray binding, fluorescence 635 nm; higher = more signal;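 also: printed compound slides probed with Chrdl2 protein at 4 µg/mL for 1 h at 4 C; score merges 667 nm emission intensity with signal to noise over three replicate slides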
[10] = target: Concanavalin-A (Canavalia ensiformis) (UniProt P02866); assay: ConA small-molecule binders, primary screen, artefact control for SMM control protein annotation, biochemical, small-molecule microarray, Alexa647 label, 635 nm (AID 1127); conditions: ConA-A647 binding fluorescence, higher = more signal;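 also: z combines 667 nm emission intensity with signal-to-noise across three replicate slides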
Concanavalin-A (Canavalia ensiformis), sequence (P02866 whole entry, looked up): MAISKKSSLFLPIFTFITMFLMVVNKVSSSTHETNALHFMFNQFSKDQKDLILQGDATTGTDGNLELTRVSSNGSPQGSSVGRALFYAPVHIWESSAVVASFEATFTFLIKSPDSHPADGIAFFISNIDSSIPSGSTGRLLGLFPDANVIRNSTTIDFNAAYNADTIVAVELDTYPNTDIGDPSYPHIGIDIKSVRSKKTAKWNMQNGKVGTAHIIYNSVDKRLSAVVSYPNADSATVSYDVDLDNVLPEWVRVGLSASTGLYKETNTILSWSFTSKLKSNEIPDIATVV

[11] = anti-His antibody binders, primary screen, artefact control for SMM control protein annotation, biochemical, small-molecule microarray, 635 nm fluorescence (AID 1128); conditions: anti-His Alexa647 antibody binding, higher = more signal;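 also: score merges feature fluorescence with signal-to-noise for each printed compound spot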
[12] = test system: Human papillomavirus type 1a E7 protein (residues 1-88); assay: HPV1a E7 small-molecule binders, primary screen, biochemical, small-molecule microarray, residues 1-88, 635 nm (AID 1129); conditions: small-molecule microarray binding, fluorescence 635 nm; higher = more signal
[13] = target: Focal adhesion kinase 1 (Homo sapiens) (UniProt Q05397); assay: small-molecule microarray binders of FAK, primary screen, biochemical, 635/667 nm fluorescence, BSA, DTT (AID 1130); conditions: PTK2 binding, 635 nm fluorescence, higher = more signal;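 also: composite of spot emission at 667 nm and signal to noise over triplicate slides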
Focal adhesion kinase 1 (Homo sapiens), sequence (Q05397 whole entry, looked up): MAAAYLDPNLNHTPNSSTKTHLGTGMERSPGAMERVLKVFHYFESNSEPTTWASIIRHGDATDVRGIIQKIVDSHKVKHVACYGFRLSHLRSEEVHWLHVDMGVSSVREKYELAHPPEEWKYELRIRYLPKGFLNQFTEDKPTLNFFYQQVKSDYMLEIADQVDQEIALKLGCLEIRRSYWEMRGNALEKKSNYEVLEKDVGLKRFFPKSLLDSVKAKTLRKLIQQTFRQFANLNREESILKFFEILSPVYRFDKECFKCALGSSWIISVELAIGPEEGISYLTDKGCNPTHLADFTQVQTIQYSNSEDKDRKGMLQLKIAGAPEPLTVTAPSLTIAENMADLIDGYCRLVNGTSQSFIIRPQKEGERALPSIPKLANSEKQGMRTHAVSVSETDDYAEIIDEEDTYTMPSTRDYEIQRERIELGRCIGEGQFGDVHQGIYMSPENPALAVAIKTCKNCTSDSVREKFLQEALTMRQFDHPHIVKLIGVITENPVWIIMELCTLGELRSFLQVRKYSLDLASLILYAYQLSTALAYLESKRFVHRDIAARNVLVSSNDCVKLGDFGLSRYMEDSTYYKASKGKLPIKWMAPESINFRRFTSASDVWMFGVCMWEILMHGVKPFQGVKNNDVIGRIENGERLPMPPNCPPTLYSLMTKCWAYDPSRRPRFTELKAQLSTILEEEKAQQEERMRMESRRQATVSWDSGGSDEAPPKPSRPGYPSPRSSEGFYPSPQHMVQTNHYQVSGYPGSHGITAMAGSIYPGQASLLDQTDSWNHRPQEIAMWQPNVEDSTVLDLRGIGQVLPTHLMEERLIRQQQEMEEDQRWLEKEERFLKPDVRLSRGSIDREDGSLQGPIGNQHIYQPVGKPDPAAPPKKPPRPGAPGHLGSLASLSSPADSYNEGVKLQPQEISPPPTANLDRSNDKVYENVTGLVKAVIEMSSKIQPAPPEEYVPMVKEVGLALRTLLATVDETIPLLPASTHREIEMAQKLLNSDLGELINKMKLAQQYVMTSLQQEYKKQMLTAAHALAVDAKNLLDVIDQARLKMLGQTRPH

[14] = test system: Fibrinogen (Alexa647-labelled); assay: fibrinogen binders on compound microarrays, profiling panel, artefact control for SMM control-protein annotation, biochemical, small-molecule microarray, 635/667 nm fluorescence (AID 1131); conditions: fibrinogen-A647 binding fluorescence, higher = more signal;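 also: z-score merges 667 nm fluorescence with per-spot signal-to-noise over triplicate slides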
[15] = target: Follistatin (Homo sapiens) (UniProt P19883); assay: follistatin binders on small-molecule microarrays, primary screen, biochemical, small-molecule microarray, 635/667 nm fluorescence (AID 1132); conditions: FST binding, 635 nm fluorescence, higher = more signal
Follistatin (Homo sapiens), sequence (P19883 whole entry, looked up): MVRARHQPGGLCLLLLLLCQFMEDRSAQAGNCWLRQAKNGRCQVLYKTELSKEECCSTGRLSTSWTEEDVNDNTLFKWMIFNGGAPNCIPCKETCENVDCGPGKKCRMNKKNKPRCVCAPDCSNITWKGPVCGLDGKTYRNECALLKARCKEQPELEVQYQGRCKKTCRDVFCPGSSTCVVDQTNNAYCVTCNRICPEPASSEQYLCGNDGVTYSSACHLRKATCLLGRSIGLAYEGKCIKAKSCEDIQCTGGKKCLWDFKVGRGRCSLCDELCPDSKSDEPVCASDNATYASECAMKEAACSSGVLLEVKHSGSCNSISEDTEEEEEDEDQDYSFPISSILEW

[16] = target: Fibroblast growth factor 2 (Homo sapiens) (UniProt P09038); assay: FGF2 binders on small-molecule microarrays, primary screen, biochemical, small-molecule microarray, 635/667 nm fluorescence (AID 1133); conditions: small-molecule microarray binding, FGF2, fluorescence 635/667; higher = more signal
Fibroblast growth factor 2 (Homo sapiens), sequence (P09038 whole entry, looked up): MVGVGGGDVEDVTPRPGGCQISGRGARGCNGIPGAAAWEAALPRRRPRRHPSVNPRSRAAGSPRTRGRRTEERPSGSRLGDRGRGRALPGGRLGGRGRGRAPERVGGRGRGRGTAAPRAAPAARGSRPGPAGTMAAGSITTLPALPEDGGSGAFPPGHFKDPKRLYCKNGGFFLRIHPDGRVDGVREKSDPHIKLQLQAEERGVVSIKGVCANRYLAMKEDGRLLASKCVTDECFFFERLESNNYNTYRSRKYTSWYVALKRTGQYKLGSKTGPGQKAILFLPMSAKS

[17] = mitochondrial membrane potential change in A549 cells, profiling panel, cell-based, JC-1 fluorescence, basal, 24 h, 100 nL (AID 1138); conditions: higher = more signal;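 also: A549 lung adenocarcinoma cells under basal conditions with no added stimulus; test concentration not given here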
[18] = test system: Lefty1; assay: Lefty1 binders on small-molecule microarrays, primary screen, biochemical, small-molecule microarray, 635/667 nm fluorescence (AID 1139); conditions: small-molecule microarray binding, fluorescence 635/667; higher = more signal
[19] = test system: wheat germ agglutinin (Triticum aestivum), Alexa647-labelled; assay: wheat germ agglutinin binders on compound microarrays, profiling panel, artefact control for SMM control-protein annotation, biochemical, small-molecule microarray, 635/667 nm fluorescence (AID 1140); conditions: WGA-A647 binding, 635 nm fluorescence, higher = more signal;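 also: score merges 667 nm feature emission with signal to noise over triplicate slides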
[20] = target: Luciferin 4-monooxygenase (Photinus pyralis) (UniProt P08659); assay: firefly luciferase enzyme inhibitors, primary screen, biochemical, luminescence, purified enzyme, 2006 set (AID 1141); conditions: SteadyGlo luminescence, 30 min, higher = more signal, called active from +8 up or from −8 down;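 also: cell-free assay with purified firefly luciferase at 100 ng per well in PBS; test concentration not given here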
Luciferin 4-monooxygenase (Photinus pyralis), sequence (P08659 whole entry, looked up): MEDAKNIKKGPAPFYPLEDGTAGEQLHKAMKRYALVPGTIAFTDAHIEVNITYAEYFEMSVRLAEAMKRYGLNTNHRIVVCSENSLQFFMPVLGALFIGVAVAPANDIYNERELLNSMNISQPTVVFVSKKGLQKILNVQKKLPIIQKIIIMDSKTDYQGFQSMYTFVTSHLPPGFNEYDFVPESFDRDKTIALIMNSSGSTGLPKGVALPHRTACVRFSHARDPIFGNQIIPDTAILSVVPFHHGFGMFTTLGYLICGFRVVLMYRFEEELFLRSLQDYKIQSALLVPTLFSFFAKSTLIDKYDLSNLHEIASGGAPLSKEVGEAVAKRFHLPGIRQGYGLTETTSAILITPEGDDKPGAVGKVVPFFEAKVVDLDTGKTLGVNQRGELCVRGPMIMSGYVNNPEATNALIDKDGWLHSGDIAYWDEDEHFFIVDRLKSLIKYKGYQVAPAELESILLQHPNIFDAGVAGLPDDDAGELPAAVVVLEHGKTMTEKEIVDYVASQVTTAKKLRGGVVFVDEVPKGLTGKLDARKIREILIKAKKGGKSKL

Albumin (Bos taurus), sequence (P02769 whole entry, looked up): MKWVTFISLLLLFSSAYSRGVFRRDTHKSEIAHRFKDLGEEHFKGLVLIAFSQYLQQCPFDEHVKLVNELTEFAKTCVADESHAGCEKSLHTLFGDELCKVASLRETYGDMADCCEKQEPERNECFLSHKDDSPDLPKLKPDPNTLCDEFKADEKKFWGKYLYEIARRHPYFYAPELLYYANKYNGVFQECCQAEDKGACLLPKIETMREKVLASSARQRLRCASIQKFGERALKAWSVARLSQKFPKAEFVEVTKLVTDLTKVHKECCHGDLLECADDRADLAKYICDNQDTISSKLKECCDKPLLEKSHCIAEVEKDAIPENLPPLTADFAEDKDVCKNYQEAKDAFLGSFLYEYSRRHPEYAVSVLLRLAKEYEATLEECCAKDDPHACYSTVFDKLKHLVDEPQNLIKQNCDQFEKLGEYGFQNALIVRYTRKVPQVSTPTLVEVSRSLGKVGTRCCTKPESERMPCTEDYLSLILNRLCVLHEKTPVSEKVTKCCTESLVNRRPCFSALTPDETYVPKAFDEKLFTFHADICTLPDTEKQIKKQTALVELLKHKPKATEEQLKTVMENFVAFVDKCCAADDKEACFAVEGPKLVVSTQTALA

| SMILES | composite z-score [1] | composite Z-score [2] | composite z-score [3] | composite z-score [4] | composite z-score [5] | composite z-score [6] | composite z-score [7] | composite z-score [8] | composite z-score [9] | composite z-score [10] | composite z-score [11] | composite z-score [12] | composite z-score [13] | composite z-score [14] | composite z-score [15] | composite z-score [16] | z-score [17] | composite z-score [18] | composite z-score [19] | z-score [20] |
| --- | --- | --- | --- | --- | --- | --- | --- | --- | --- | --- | --- | --- | --- | --- | --- | --- | --- | --- | --- | --- |
| COC(=O)c1c(CC[C@@H](CO)NC(=O)N[C@@H](C)Cn2cc(C3(O)CCCC3)nn2)oc(C(C)=O)c1C(=O)OC | 0.815 | 0.42 (inactive) | 0.276 | -0.204 | 0.672 | 2.66 | 0.0377 | 0.481 | -0.425 | 0.484 | 0.863 | -0.0221 | -0.118 | 0.188 | 0.511 | 0.0707 | -0.638 | 1.54 | 1.3 | 0.315 (inactive) |
| C=CC[C@]1(C(=O)N(C)C)N=C(c2ccc(OCCCO)cc2)O[C@H]1c1ccccc1 | 0.641 | -0.001 (inactive) | 0.297 | -0.124 | 0.687 | 2.93 | 0.795 | 1.26 | -0.336 | 0.999 | 0.661 | 1.23 | 1.04 | 0.951 | 0.915 | -0.165 | -0.259 | 0.457 | 0.149 | -1.52 (inactive) |
| CC(C)C(CO)N1C(=O)[C@@H]2[C@H]3C(=O)OCC=C[C@H]3OC23C=CCN(Cn2nnc4ccccc42)C(=O)[C@@H]13 (stereo not given in full) | -1.25 | -0.274 (inactive) | -0.226 | -0.204 | 0.931 | -0.0704 | -0.215 | -0.821 | -1.73 | -1.34 | 0.36 | -0.938 | 0.118 | -0.424 | -0.802 | -1.05 | -0.58 | -1.72 | -0.203 | 0.152 (inactive) |
| CCCC[C@H]1OB(O)C[C@H]2C1=C(COc1ccccc1)Cn1c(=O)n(-c3ccccc3)c(=O)n12 | 0.196 | 0.131 (inactive) | 0.0705 | -0.114 | 0.247 | 1.1 | 0.0367 | 1.14 | 0.357 | 0.501 | 0.458 | 0.711 | -0.0229 | 0.333 | 1.1 | 0.302 | -0.0843 | 0.976 | 0.09 | -0.25 (inactive) |
| COc1ccc([Si](C)(C)[C@@H]2[C@@H](CC(=O)N3Cc4ccccc4C[C@H]3CO)O[C@]3(C(=O)N(Cc4cccc(N5CCCCC5=O)c4)c4ccccc43)[C@H]2C)cc1 | -0.565 | 0.436 (inactive) | 0.0425 | -0.133 | -0.0599 | 0.977 | 0.426 | 1.29 | 1.28 | 1.13 | 1.02 | 1.13 | 0.739 | 0.641 | 1.36 | 1.57 | -0.96 | 1.5 | 0.676 | 0.227 (inactive) |
| NC(=O)NCC#Cc1ccc2c(c1)[C@]1(C(=O)N2)[C@H](c2ccc(O)cc2)N2[C@H](c3ccccc3)[C@H](c3ccccc3)OC(=O)[C@H]2[C@@H]1C(=O)NC[C@H](O)c1ccccc1 | 0.233 | -0.539 (inactive) | -0.464 | -0.122 | -0.051 | 0.327 | 0.469 | -1.03 | -1.12 | -1.34 | -0.652 | -0.843 | -0.126 | -1.74 | -2.12 | -1.11 | 0.717 | -3.02 | -1.82 | -0.498 (inactive) |
| C[N+](C)(C)CCCC[C@@H]1NC(=O)[C@@H]2C[C@H](C(=O)NCCCCCNC(=O)CS)[C@H](c3cccc(OCCO)c3)N2C1=O | 0.666 | 0.0831 (inactive) | 0.0287 | -0.0662 | 0.399 | 0.46 | -0.343 | 0.765 | 0.361 | 0.88 | 0.664 | 0.14 | 0.0046 | 0.909 | 1.25 | 1.5 | 1.71 | 0.272 | 0.134 | -1.68 (inactive) |
| O=[N+]([O-])c1ccc(C[n+]2ccc(-c3ccc(CO)cc3)cc2)o1 | 0.904 | 0.289 (inactive) | -0.0043 | -0.0485 | 0.885 | 1.13 | 1.2 | 0.649 | 0.768 | 0.648 | 1.38 | 0.148 | 0.197 | -0.0943 | 1.34 | 0.59 | -0.93 | 0.362 | 1.17 | -0.208 (inactive) |
| CN1C(=O)C2C=CC(C(O)COCc3ccccc3)N(Nc3ccccc3)C2C1=O (stereo not given) | 0.898 | -0.0217 (inactive) | 0.348 | -0.127 | 0.81 | 1.44 | -0.0468 | 0.616 | -0.142 | 0.479 | 0.563 | 0.593 | 0.324 | 0.711 | 0.433 | -0.11 | 1.64 | 0.135 | 0.681 | 0.982 (inactive) |
| C=CC[C@]1(C(=O)N2CCOCC2)N=C(c2ccc(OCCCO)cc2)O[C@H]1c1ccccc1CN=[N+]=[N-] | 0.971 | 0.0707 (inactive) | 0.533 | 0.0402 | 0.385 | 2.92 | 1.64 | 1.29 | -0.321 | 1.15 | 1.82 | 1.21 | 0.88 | 0.97 | 1.28 | 0.95 | 1.64 | 1.05 | 0.845 | -1.46 (inactive) |
| Cc1ccc(S[C@]2(C(=O)O)CC(=O)N(C3CCCCC3)[C@@H]2c2ccc(CO)cc2)cc1 | 0.242 | 0.842 (inactive) | -0.398 | 0.0394 | 0.714 | 1.29 | 0.975 | 1.31 | -0.134 | 1.16 | 2.04 | 1.16 | 0.552 | 0.991 | 0.271 | 0.257 | 0.991 | -0.776 | 0.899 | 0.186 (inactive) |
